Source: PubChem BioAssay (several laboratories)
This is a sample that favours compounds with a hit; in the whole collection about 27% have one here.
sEH inhibitor: blocks human soluble epoxide hydrolase activity; inhibition, % at 2 µM; 0.34% of 91,000 active; recombinant human sEH enzymatic activity assay; in the data active = inhibition above about 80%
Target sequence (P34913 whole entry, looked up): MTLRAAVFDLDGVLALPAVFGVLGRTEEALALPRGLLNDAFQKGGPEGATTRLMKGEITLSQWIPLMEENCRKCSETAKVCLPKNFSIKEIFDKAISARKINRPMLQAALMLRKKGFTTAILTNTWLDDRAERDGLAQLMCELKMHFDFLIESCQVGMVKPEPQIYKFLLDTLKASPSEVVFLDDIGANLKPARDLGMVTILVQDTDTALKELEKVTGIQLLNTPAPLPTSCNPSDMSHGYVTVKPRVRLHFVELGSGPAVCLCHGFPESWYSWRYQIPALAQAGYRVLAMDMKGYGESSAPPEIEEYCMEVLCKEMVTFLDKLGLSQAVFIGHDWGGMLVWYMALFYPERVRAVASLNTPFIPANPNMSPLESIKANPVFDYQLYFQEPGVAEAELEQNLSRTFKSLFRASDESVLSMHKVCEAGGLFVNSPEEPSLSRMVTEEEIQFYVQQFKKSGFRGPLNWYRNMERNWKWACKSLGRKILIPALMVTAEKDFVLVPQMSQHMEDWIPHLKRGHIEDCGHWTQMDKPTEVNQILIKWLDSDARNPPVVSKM
CYP2C19 activ: activators of human cytochrome P450 2C19. P33261. activation factor at 5 µM. 96,000 tested, under 10 active. recombinant CYP2C19, luciferin-H EGE luminescence; hits give high values; 0 = fully inhibited enzyme, 1 = untreated enzyme. AID 1025;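 active = activation factor of at least 2 at 5 µM in the primary screen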
CYP2C19 inh: human CYP2C19 inhibition; CYP2C19 Supersomes, luciferin-H EGE luminescence, 30 min; inhibition, % at 5 µM; 21% of 96,000 active; AID 778;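 active = CYP2C19 inhibition above a set limit at 5 µM in the primary screen, cut at about 50% in these data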
sEH act: activators of human soluble epoxide hydrolase; AID 717; purified human sEH enzymatic activity, activator screen; P34913; activation, % at 2 µM; 0.04% of 91,000 active; in the data active = activation above about 37%
CYP2C9 inhib: blocks human cytochrome P450 2C9. CYP2C9 Supersomes, luciferin-H conversion, luminescence. inhibition, % at 5 µM. 20% of 96,000 active. P11712. AID 777;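 active = blocking of liver enzyme CYP2C9 beyond about 50% at 5 µM, limit read from the data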
CYP2C9 activ: increases human cytochrome P450 2C9 activity | AID 1024 | 1.4% of 96,000 active | activation factor at 5 µM | recombinant CYP2C9, luciferin-H conversion, luminescence; hits give high values; factor 1 = untreated enzyme, 0 = blocked | P11712;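 active = activation factor of 2 or more for CYP2C9 at a 5 µM dose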
Hits are given with their value; n = inactive; x = no result shown.

SMILES | sEH inhibitor | CYP2C19 activ | CYP2C19 inh | sEH act | CYP2C9 inhib | CYP2C9 activ
O=C(Nc1ccccc1N1CCN(C(=O)c2ccccc2)CC1)c1cc(Br)ccc1Cl | n | n | 71.3 | n | 81.8 | n
CC1CC(C)(C)N2C(=O)C3(Nc4ccccc4S3)c3cccc1c32 (stereo not drawn) | n | n | 52.3 | n | n | n
Nc1nc(SCC(=O)N2CCCc3ccccc32)n(-c2ccccc2)n1 | n | n | 75 | n | n | n
CC(C)OC(=O)CSc1nnc(-c2ccc(Cl)cc2)n1N | n | n | n | n | n | n
COCC(C)n1c(-c2ccc3c(c2)NC(=O)CO3)csc1=Nc1ccc(OC(F)F)cc1 (stereo not drawn) | n | n | n | n | 69 | n
Cc1cc(C)c(NC(=O)CC(C)(C)C)c(Cl)c1 | n | n | n | n | n | n
Cc1ccc2nc3sc(C(=O)NCc4ccco4)c(N)c3cc2c1 | n | x | x | n | x | x
Cc1c(NC(=O)CSc2nccn2C)c(=O)n(-c2ccccc2)n1C | n | n | n | n | n | n
COc1ccc(N(CC(=O)Nc2cc(Cl)ccc2OC)S(=O)(=O)c2c(C)noc2C)cc1 | x | n | 90 | x | 89 | n
Cc1ccc(CCNS(=O)(=O)c2cnc[nH]2)cc1 | x | n | 73 | x | 98 | n
COc1ccc(C)cc1S(=O)(=O)N(C)CC(=O)NCc1ccco1 | n | n | n | n | 51.4 | n
CCOc1cc(NC(=O)c2ccccn2)c(OCC)cc1NC(=O)CC(C)C | n | n | n | n | n | n
Cc1ccc(O)c(C(=O)c2cc(C#N)c(=O)n(CC3CCCO3)c2)c1 (stereo not drawn) | n | n | 66 | n | n | n
COc1ccccc1NC(=O)CN1CCC(n2nnc3cc(F)ccc32)CC1 | x | n | 97 | x | n | n
Cc1ccnc(NC(=O)CCC2CCCCC2)c1 | n | n | 86 | n | n | n
CC(C)COC(=O)Nc1ccccc1C(=O)N1CCOCC1 | n | n | n | n | n | n
CC1(c2cnc(Nc3ccccc3)s2)CCC(=O)O1 (stereo not drawn) | n | n | n | n | n | 2.1
Cn1ccnc1SCC(=O)Nc1ccccc1 | n | x | x | n | x | x
O=C(CN1CCOCC1)NC1CC2CCC1C2 (stereo not drawn) | n | n | n | n | n | n
CNC(=O)Nc1ccc2snnc2c1 | n | n | n | n | n | n
COC(=O)CSc1nnc(-c2ccncc2)o1 | n | n | n | n | n | n
CN1C=CC2=C(C#N)C(N)C(C#N)(C#N)[C@H](c3ccccc3)[C@H]2C1 (stereo partly drawn) | n | x | x | n | x | x
Cc1cccc(NC(=O)NCc2ccccn2)c1 | n | x | x | n | x | x
O=C(Nc1ccc(F)cc1)C1CCCN(S(=O)(=O)c2cccc3cccnc23)C1 (stereo not drawn) | x | n | 68 | x | n | n
CCOC(=O)/C=C(\C)Nc1cc(C)nn1-c1ccccc1 | x | n | n | x | n | n
SMILES | sEH inhibitor | CYP2C19 activ | CYP2C19 inh | sEH act | CYP2C9 inhib | CYP2C9 activ
COc1ccccc1N(CC(=O)NC1CCCCC1)S(C)(=O)=O | n | n | n | n | n | n
CCCCCCOc1ccc(OC(=O)c2ccncc2)cc1 | n | x | x | n | x | x
[O-][n+]1onc2c1CCC1N(O)C(c3ccccc3)CC21O (stereo not drawn) | n | n | n | n | n | n
O=C(C1CCC1)N1CCc2cc(S(=O)(=O)N3CCc4ccccc4C3)ccc21 | n | x | x | n | x | x
CCCCCN(C(=O)NC(=O)Nn1cnnc1)S(C)(=O)=O | n | n | n | n | n | n
CCSc1nc(C)cc(C)c1S(=O)(=O)c1ccccc1C | n | n | n | n | n | n
CC(C)Cn1c(N)c(C(=O)COC(=O)c2ccncc2)c(=O)n(C)c1=O | n | n | n | n | 53 | n
Cc1ccc(N=Nc2c(N)[nH]n3c(=O)c4c(nc23)CCCC4)cc1 | n | n | n | n | n | n
CCC(C)SCc1nc2ccccc2[nH]1 (stereo not drawn) | x | n | 93 | x | n | n
CCCCOc1ccc(S(=O)(=O)N2CCCCCC2)cc1 | n | n | 93 | n | 94 | n
CCc1nnc(NC(=O)CSc2nnc(C)n2Cc2ccccc2)s1 | n | x | x | n | x | x
O=C(Cc1cccc2ccccc12)N/N=C/c1ccc(Sc2cccc3cccnc23)o1 | n | n | 53 | n | 82 | n
Nc1nc2nc(SCC(=O)N3CCCc4ccccc43)[nH]c2c(=O)[nH]1 | n | n | n | n | n | n
COC(=O)c1sc2nc[nH]c(=O)c2c1C | n | n | n | n | n | n
COC(=O)C1CCN(C(=O)COC(=O)CC(NC(N)=O)c2ccc(Cl)cc2)CC1 (stereo not drawn) | x | n | n | x | n | n
O=C(COC(=O)CSc1nnc(-c2ccc(Cl)cc2)o1)NCc1ccc2c(c1)OCO2 | n | n | n | n | n | n
CCOc1ccc(CCNC(=O)CCCN2C(=O)c3ccccc3C2=O)cc1OCC | n | n | n | n | n | n
Cc1ccccc1C(C(=O)NC1CCCC1)N(C(=O)Cc1cccs1)c1ccc2c(c1)OCCO2 (stereo not drawn) | n | n | n | n | n | n
CCOc1ccccc1NC(=O)CC(O)(C(F)(F)F)C(F)(F)F | n | x | x | n | x | x
Cc1snc(S(=O)(=O)/C(C#N)=N/Nc2cccc(C(F)(F)F)c2)c1C#N | n | n | n | n | 99 | n
O=C(C/C=N/OCc1ccc(F)cc1Cl)c1cnc(-c2ccccc2)s1 | n | n | 53.4 | n | n | n
CCCCNC(=O)CN(C1CCCCC1)S(C)(=O)=O | n | n | n | n | 74.4 | n
CCN(Cc1ccccc1)S(=O)(=O)c1ccc(S(=O)(=O)N(Cc2cccc(OC)c2)CC2CCCO2)cc1 (stereo not drawn) | n | n | n | n | 54.7 | n
COC(=O)c1sccc1NC(=S)N1CCCCC1C (stereo not drawn) | n | n | 62.8 | n | n | n
Cc1ccc2cc(CN(Cc3nnnn3C3CCCCC3)CC3CCCO3)c(=O)[nH]c2c1 (stereo not drawn) | n | n | 81 | n | n | n
COc1ccc(N/C(N)=N/c2nc(CSc3ccc(C)cc3)cc(=O)[nH]2)cc1 | n | n | n | n | n | n
Cc1nn(Cc2ccccc2Cl)c2sc(C(=O)NCc3ccc4c(c3)OCO4)cc12 | n | n | 92 | n | 99 | n
O=C(CC(c1ccc(F)cc1)c1ccco1)N1CCCC1 (stereo not drawn) | x | n | 78 | x | n | n
CC(C)c1nnc(NC(=O)c2c(O)c3cccc4c3n(c2=O)CCC4)s1 | n | n | n | n | 62.6 | n
